SARS 3CLpro inh – SARS-CoV 3CLpro protease inhibitors, primary screen, biochemical, quenched FRET. Replicase polyprotein 1ab (Severe acute respiratory syndrome coronavirus), P0C6X7. recombinant SARS-CoV 3CLpro, quenched FRET peptide cleavage. inhibition, % at 6 µM. 290,000 tested, 0.14% active. AID 1706, 2009; in the data active = inhibition above about 12%
BJeLR viability – MLPCN primary cell-based screen for lethality selective to Ras in HRASV12 cells. BJeLR (HRASV12) viability, CellTiter-Glo ATP luminescence, 48 h. inhibition, % (no concentration beside the values). 300,000 tested, 0.17% active; in the data active = inhibition above about 50%; inconclusive = no clear call, values can overlap the other calls
RN4220 kill – growth inhibition of S. aureus RN4220, primary screen, OD600 | 330,000 tested, 0.33% active | AID 1259311, 2017 | 16 h | inhibition, % (no concentration beside the values); in the data active = inhibition above about 85%
ugtP null kill – growth inhibition of ugtP-null S. aureus, primary screen, RN4220 ugtP deletion, OD600; AID 1259309, 2017; 330,000 tested, 0.54% active; growth inhibition, % (concentration not given with the values); 16 h; in the data active = growth inhibition above about 68%
PfHsp40 rescue – rescue of yeast from PfHsp40 toxicity, primary screen, S. cerevisiae, ATP luminescence; growth rescue, % at 12.5 µM; S. cerevisiae expressing PfHsp40, growth rescue; 340,000 tested, 0.68% active; in the data active = growth rescue above about 28%, passing the limit was not always enough; inconclusive = no clear call, values can overlap the other calls;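 also: yeast W303a lacking pdr1 and pdr3 grown in galactose medium; growth measured after three days at 30 °C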
Of the large screens only hits and unclear results are named; the others gave an inactive call. Only some compounds are listed: those with a hit (about 1.3% of all), similar ones and a draw of the others.

C=CCNC(=S)N1CCN(c2cc3c(cc2F)c(=O)c(C(=O)O)cn3CC)CC1	RN4220 kill 98, ugtP null kill 99
CN(C(=O)COC(=O)c1cc(Br)c(Br)s1)C1CCS(=O)(=O)C1 (stereo unspecified)	none
CCOCCOC(=O)c1[nH]c2c(c1C)C(=O)CC(c1cccs1)C2 (stereo unspecified)	BJeLR viability 65
CCOc1ccc(/C=C2\SC(=S)N(NS(=O)(=O)c3ccc(C)cc3)C2=O)cc1OC	RN4220 kill 86
Cc1cccc(NC(=O)C2CCN(S(=O)(=O)c3ccc(Cl)cc3)CC2)n1	none (no result: SARS 3CLpro inh)
N#CC(C#N)=C1C=CC=CN1/C(=C\c1ccco1)C(=O)c1ccc(Cl)cc1	ugtP null kill 89 (no result: BJeLR viability)
CC(=O)n1cc(N(C(=O)CCl)c2ccc(C)cc2)c2ccccc21	BJeLR viability 84
COc1ccc(C(=O)/C=C2/C(=O)Nc3ccccc32)cc1	RN4220 kill 97, ugtP null kill 99
O=C1c2ccccc2NC(c2ccc(Br)o2)N1O (stereo unspecified)	none (no result: SARS 3CLpro inh, BJeLR viability)
O=C(c1ccco1)N(CC1CCCO1)c1nc(-c2ccccc2)cs1 (stereo unspecified)	ugtP null kill 86
Cc1cccc(CSc2ncnc3c2cnn3Cc2ccccc2)c1	ugtP null kill 98
O=C(NCC1CCCCC1)c1cccc(S(=O)(=O)N2CCCC2)c1	none (no result: SARS 3CLpro inh, BJeLR viability)
O=C(COc1ccc(Cl)c(Cl)c1)NC1CCS(=O)(=O)C1 (stereo unspecified)	none (no result: SARS 3CLpro inh, BJeLR viability)
O=c1c2nncn2c2cc(C(F)(F)F)ccc2n1CCNc1ncc(C(F)(F)F)cc1Cl	none
O=c1[nH]cnc2c1ncn2C1OC(COS(=O)(=O)O)C(O)C1O (stereo unspecified)	none (no result: SARS 3CLpro inh, BJeLR viability, PfHsp40 rescue)
Cc1[nH]n2c(=O)cc(C(C)(C)C)nc2c1-c1ccccc1	ugtP null kill 96
Cc1cc(C)c(OCC(=O)Nc2cccc(NC(=O)c3ccco3)c2)c(Br)c1	PfHsp40 rescue 122
Cc1[nH][nH]c(=O)c1C(c1c(C)[nH][nH]c1=O)c1cn(C)c2ccccc12	none (no result: BJeLR viability)
C=CC1=C(C(=O)O)N2C(=O)C(NC(=O)Cc3ccccc3)C2SC1 (stereo unspecified)	RN4220 kill 100.5, ugtP null kill 100.7
Nc1nc(-c2ccccc2)c(N=Nc2ccccc2Cl)s1	none
COc1ccc(C=NNC(=O)COc2cc(C)cc(C)c2)cc1COC(C)=O	ugtP null kill 93.4 (no result: SARS 3CLpro inh, BJeLR viability, PfHsp40 rescue)
O=[N+]([O-])c1cccc(S(=O)(=O)Nc2ccc(S(=O)(=O)Nc3nccs3)cc2)c1	none
CC(=O)C1C(=O)C=C(c2cccs2)CC1c1ccccc1 (stereo unspecified)	none
CN(C)S(=O)(=O)c1ccc(C(=O)NCC(=O)NN=Cc2ccco2)cc1	none (no result: SARS 3CLpro inh, BJeLR viability, PfHsp40 rescue)
COc1ccc(C(=O)/C=C/C(=O)N(CC(=O)NC2CCCCC2)Cc2ccccc2OC)c(O)c1	BJeLR viability 51.4
CC(C)C(=O)NNC(=O)CC(=O)Nc1ccccc1C(=O)O	PfHsp40 rescue 40
Cc1ccc(-n2ncc3c(SCc4cccc(C)c4)ncnc32)cc1	none
COCCn1c(SCC(=O)N(C)c2c(N)n(Cc3ccccc3)c(=O)[nH]c2=O)nnc1-c1cccc(C)c1	none (no result: SARS 3CLpro inh)
O=C(OCc1cccc(Cl)c1)c1cc([N+](=O)[O-])ccc1N1CCOCC1	none (no result: SARS 3CLpro inh)
Cc1cc(C)c(O)c(CN(C)Cc2cc(Cl)cc(Cl)c2O)c1	RN4220 kill 100, ugtP null kill 86 (no result: SARS 3CLpro inh, BJeLR viability)
O=S(=O)(O)c1ccc(N=Nc2ccccc2)cc1	none
CC(=O)Nc1sc2c(c1C#N)CCCCC2	none (no result: BJeLR viability)
CC(C)Cn1[nH]c2c3c(ccc2c1=O)C(=O)c1ccccc1C3=O	RN4220 kill 89, ugtP null kill 85
CCOCCOC(=O)c1[nH]c2c(c1C)C(=O)CC(c1ccccc1)C2 (stereo unspecified)	BJeLR viability 53
Cc1ccc(NC(=O)CSCC#N)cc1Cl	none (no result: RN4220 kill, ugtP null kill)
O=C1c2ccccc2C2(c3ccccc3)N1CCN2C(=O)C(Cl)(Cl)Cl (stereo unspecified)	PfHsp40 rescue 122.0
COC(=O)C1=C(C)NC(C)=C(C(=O)OCC(C)C)C1c1ccccc1[N+](=O)[O-] (stereo unspecified)	PfHsp40 rescue 289 (no result: SARS 3CLpro inh, RN4220 kill, ugtP null kill)
Cc1nn(-c2ccccc2)c(Cl)c1C1C(C#N)=C(N)OC2=C1C(=O)CCC2 (stereo unspecified)	none
CC(=O)C1C(c2cccc([N+](=O)[O-])c2)C2C(C)=NN=C2CC1(C)O (stereo unspecified)	none
CCn1c(=O)c(CCC(=O)NCCN2CCOCC2)c(C)c2c(C)nn(-c3ccccc3)c21	none
CCC[C@@H](CN1CCC[C@H]1CN1C(N)=NC[C@H]1CC(C)C)N1C[C@@H]([C@H](C)CC)N(CCCC2CCCC2)C1=N	RN4220 kill 100.6, ugtP null kill 100.6 (no result: SARS 3CLpro inh, BJeLR viability)
Cn1c(-c2ccc(C#N)cc2)c(C#Cc2ccccc2)c2ccccc21	none (no result: SARS 3CLpro inh, BJeLR viability, RN4220 kill, ugtP null kill)
CCn1nc(C)cc1-c1nnc(Sc2ncc([N+](=O)[O-])s2)n1C	ugtP null kill 91
Cc1c(C=NNC(=O)C2(O)c3ccccc3-c3ccccc32)cnn1C	none (no result: SARS 3CLpro inh, BJeLR viability, PfHsp40 rescue)
CCCn1c(SCC(=O)NC2CCCC2)nnc1-c1ccccn1	none
CC(=O)/C=C/n1c(=S)oc2ccccc21	BJeLR viability 70.6 (no result: PfHsp40 rescue)
O=C(NN=Cc1ccc([N+](=O)[O-])o1)c1cn(-c2ccccc2)nc1-c1ccc(Cl)cc1	RN4220 kill 99.3, ugtP null kill 98.7 (no result: SARS 3CLpro inh, BJeLR viability, PfHsp40 rescue)
CCc1nc2ccccc2n1CC1CC1(Cl)Cl (stereo unspecified)	PfHsp40 rescue 55.9
CCOc1ccccc1CNS(=O)(=O)c1ccc2[nH]c(=O)sc2c1	none
Cc1onc(-c2ccccc2Cl)c1C(=O)OCC(=O)c1ccc[nH]1	none (no result: SARS 3CLpro inh)
NC(=O)CN1C(=O)C(O)(CC(=O)c2ccccc2O)c2ccccc21 (stereo unspecified)	SARS 3CLpro inh 16.4 (no result: RN4220 kill, ugtP null kill)
CCC(C)C1CN(C(C)CN2CCCC2CN2C(N)=NCC2CC(C)C)C(=N)N1CCc1ccc(Cl)c(Cl)c1 (stereo unspecified)	RN4220 kill 101, ugtP null kill 99 (no result: SARS 3CLpro inh, BJeLR viability, PfHsp40 rescue)
N/C(Cc1ccc(Cl)cc1Cl)=N\OC(=O)c1ccc(Br)o1	PfHsp40 rescue 572.1
COc1ccc(CN(C)C(=O)COC(=O)c2ccc(-c3ccccc3)cc2)c(OC)c1OC	PfHsp40 rescue 68 (no result: SARS 3CLpro inh, BJeLR viability)
CCOC(=O)c1ccc(NC(=O)CSc2nnc(C)n2-c2ccccc2)cc1	none
CCCCCC(=O)NC(=S)Nc1ccc(NC(=O)c2ccco2)cc1	ugtP null kill 88.4
Cc1ccc(CSc2nnc(C(F)(F)F)n2Cc2ccc(F)cc2)cc1	PfHsp40 rescue 38
c1ccc(-c2noc(-c3ccccc3-c3ccccc3)n2)cc1	ugtP null kill 95
CC1c2cc3c(cc2CCN1C(=O)c1ccc(C(F)(F)F)cc1)OCCCO3 (stereo unspecified)	none
O=C(NN=Cc1ccc([N+](=O)[O-])o1)c1cc2c(ccc3ccccc32)o1	RN4220 kill 98.2, ugtP null kill 98.5 (no result: SARS 3CLpro inh, BJeLR viability, PfHsp40 rescue)
O=[N+]([O-])c1ccccc1S(=O)(=O)Nc1ccc(S(=O)(=O)Nc2nccs2)cc1	ugtP null kill 95
CC1=C(C(=O)OCc2ccc([N+](=O)[O-])cc2)N2C(=O)C(NC(=O)Cc3ccccc3)C2SC1 (stereo unspecified)	none
Cc1nnc(SCC2=C(C(=O)O)N3C(=O)C(NC(=O)COc4ccc(F)cc4)C3SC2)s1 (stereo unspecified)	RN4220 kill 100.2, ugtP null kill 96.9 (no result: SARS 3CLpro inh, BJeLR viability)
CCCc1ccc(OCC(O)CN2CCN(c3ccccn3)CC2)cc1 (stereo unspecified)	none
Cc1ccc(NS(=O)(=O)c2ccc(CCC(=O)NCc3cccnc3)cc2)cc1	none
Cc1ccc(C(=O)N2CCN3C(=O)c4ccccc4C23c2ccccc2)cc1 (stereo unspecified)	none
O=C1Nc2ccccc2/C1=C/C(=O)c1cccs1	ugtP null kill 94

Screening results as filed in PubChem.
